# ± gives the standard deviation of the averaged measurements. Of roughly 6,200 targets only a part is listed; those with the largest changes were picked by preference.
# Columns and labels:
# Experiment in all cases: NP40-soluble protein abundance relative to vehicle (solubility fold change) (ratio); higher = more soluble protein in presence of AMP-PNP
# KIAA0319L = target: T1, KIAA0319L (UniProt Q8IZA0)
# T1 sequence (whole entry): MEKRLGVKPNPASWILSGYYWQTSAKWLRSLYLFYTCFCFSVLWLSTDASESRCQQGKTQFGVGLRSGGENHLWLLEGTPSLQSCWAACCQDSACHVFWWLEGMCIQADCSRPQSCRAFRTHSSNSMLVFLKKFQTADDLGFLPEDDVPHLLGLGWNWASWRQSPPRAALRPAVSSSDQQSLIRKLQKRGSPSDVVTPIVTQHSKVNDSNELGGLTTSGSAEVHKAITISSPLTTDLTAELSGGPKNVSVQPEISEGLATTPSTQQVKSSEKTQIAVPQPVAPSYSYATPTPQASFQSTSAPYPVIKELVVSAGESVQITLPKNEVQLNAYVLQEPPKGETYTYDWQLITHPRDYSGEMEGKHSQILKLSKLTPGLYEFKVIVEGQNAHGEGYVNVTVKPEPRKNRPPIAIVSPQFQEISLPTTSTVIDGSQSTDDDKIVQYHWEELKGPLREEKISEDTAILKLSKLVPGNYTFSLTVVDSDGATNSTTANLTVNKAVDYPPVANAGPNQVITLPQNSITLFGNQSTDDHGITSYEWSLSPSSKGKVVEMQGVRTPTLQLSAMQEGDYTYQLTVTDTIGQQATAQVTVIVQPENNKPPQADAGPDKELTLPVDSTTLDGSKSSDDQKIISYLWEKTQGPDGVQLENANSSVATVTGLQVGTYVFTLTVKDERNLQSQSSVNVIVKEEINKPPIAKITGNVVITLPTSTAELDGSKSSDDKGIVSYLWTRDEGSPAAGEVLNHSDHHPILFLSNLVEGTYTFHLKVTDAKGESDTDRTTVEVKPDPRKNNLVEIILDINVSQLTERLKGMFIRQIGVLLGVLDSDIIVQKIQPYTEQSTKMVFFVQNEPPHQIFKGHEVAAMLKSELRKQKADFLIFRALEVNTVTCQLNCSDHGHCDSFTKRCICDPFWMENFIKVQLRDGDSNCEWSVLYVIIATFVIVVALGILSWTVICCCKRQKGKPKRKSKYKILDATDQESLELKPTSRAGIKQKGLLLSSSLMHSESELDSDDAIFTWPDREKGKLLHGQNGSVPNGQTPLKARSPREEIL
# Outline: (§1)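 Each value is a fold change relative to the detergent-processed vehicle, calculated per replicate from vsn-normalised intensities. Jurkat crude lysate received eight concentrations (0.1 to 10 mM) for 10 min at room temperature and 3 min at 37 °C, then was solubilised in 0.8% NP40 with benzonase (60 min, 4 °C). The ultracentrifuged supernatant was TMT-labelled and run by LC-MS/MS in three independent experiments.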
# NUFIP2 = target: T2, NUFIP2 (UniProt Q7Z417)
# T2 sequence (whole entry): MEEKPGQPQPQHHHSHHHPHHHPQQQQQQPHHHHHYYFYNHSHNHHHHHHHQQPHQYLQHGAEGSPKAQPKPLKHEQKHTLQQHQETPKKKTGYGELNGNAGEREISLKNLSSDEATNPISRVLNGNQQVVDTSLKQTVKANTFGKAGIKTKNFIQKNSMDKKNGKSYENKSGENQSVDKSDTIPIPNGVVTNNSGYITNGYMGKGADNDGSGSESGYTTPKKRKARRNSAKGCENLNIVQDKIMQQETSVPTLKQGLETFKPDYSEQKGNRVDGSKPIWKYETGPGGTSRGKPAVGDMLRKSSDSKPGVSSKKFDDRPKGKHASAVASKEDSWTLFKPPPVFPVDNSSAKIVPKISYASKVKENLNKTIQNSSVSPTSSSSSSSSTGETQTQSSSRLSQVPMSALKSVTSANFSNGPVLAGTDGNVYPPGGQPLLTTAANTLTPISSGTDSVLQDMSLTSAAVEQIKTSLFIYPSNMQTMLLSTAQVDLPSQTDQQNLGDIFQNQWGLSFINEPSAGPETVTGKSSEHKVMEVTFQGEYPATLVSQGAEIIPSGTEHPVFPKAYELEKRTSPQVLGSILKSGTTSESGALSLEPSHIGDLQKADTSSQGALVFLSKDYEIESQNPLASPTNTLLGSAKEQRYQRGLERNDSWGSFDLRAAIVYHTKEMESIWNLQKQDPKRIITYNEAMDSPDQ
# Outline: as §1
# PINX1 = target: T3, PINX1 (UniProt Q96BK5)
# T3 sequence (whole entry): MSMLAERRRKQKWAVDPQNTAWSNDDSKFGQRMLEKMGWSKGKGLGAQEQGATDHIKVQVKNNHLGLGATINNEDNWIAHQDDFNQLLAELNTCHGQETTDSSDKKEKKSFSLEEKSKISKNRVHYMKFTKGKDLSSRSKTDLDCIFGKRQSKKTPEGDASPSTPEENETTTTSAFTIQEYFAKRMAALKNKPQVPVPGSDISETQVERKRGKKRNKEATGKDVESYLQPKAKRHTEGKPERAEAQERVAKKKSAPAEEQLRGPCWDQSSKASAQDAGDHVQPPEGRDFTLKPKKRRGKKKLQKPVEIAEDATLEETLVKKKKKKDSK
# Outline: as §1
# TTF1 = target: T4, TTF1 (UniProt Q15361)
# T4 sequence (whole entry): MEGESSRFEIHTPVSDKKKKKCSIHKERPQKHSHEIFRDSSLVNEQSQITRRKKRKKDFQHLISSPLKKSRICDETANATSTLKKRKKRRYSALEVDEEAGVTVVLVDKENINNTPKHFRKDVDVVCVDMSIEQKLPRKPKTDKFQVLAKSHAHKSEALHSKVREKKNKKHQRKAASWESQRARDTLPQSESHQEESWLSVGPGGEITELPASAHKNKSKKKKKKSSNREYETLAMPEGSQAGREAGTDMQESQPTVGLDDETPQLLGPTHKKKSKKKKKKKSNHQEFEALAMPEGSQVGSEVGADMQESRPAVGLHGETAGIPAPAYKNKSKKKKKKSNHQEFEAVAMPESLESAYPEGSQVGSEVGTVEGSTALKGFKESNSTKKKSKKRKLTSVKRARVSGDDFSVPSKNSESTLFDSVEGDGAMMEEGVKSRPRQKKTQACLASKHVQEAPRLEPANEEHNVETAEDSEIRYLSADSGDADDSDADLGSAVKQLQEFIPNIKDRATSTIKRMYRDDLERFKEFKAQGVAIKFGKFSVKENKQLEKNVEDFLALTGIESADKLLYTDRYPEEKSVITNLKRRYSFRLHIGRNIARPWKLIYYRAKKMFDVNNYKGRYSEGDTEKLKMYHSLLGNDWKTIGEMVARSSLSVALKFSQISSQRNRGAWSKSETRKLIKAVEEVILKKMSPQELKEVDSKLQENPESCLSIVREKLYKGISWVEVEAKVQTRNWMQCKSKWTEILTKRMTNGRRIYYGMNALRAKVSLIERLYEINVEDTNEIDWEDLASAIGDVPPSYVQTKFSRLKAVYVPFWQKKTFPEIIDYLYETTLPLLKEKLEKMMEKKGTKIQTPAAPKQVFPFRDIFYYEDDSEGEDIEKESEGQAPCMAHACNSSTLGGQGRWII
# Outline: as §1
# UniProt Q147X3|Q147X3-2 = target: T5, UniProt Q147X3|Q147X3-2
# T5 sequence (whole entry): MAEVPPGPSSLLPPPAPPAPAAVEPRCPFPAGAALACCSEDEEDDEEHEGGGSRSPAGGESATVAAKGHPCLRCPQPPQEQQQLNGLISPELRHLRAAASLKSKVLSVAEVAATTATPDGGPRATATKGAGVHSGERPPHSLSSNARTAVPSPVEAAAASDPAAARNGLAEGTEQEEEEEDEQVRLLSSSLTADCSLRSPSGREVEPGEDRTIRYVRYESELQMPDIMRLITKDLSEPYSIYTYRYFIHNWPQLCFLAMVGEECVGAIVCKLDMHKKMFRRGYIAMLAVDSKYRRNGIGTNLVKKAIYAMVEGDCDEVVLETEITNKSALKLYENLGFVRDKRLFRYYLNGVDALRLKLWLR
# Outline: as §1
smiles,measurement,setting,value
Nc1ncnc2c1ncn2[C@@H]1O[C@H](COP(=O)(O)OP(=O)(O)NP(=O)(O)O)[C@@H](O)[C@H]1O [adenylyl imidodiphosphate],NP40-soluble protein abundance,KIAA0319L; concentration: 1mM,1.01 ± 0.014
same,NP40-soluble protein abundance,KIAA0319L; concentration: 2mM,1.03 ± 0.033
same,NP40-soluble protein abundance,KIAA0319L; concentration: 4mM,0.977 ± 0.025
same,NP40-soluble protein abundance,KIAA0319L; concentration: 6mM,0.969 ± 0.034
same,NP40-soluble protein abundance,KIAA0319L; concentration: 8mM,0.976 ± 0.017
same,NP40-soluble protein abundance,KIAA0319L; concentration: 10mM,0.9945 ± 0.0054
same,NP40-soluble protein abundance,NUFIP2; concentration: 1mM,1.11 ± 0.029
same,NP40-soluble protein abundance,NUFIP2; concentration: 2mM,1.22 ± 0.066
same,NP40-soluble protein abundance,NUFIP2; concentration: 4mM,1.24 ± 0.023
same,NP40-soluble protein abundance,NUFIP2; concentration: 6mM,1.26 ± 0.14
same,NP40-soluble protein abundance,NUFIP2; concentration: 8mM,1.27 ± 0.14
same,NP40-soluble protein abundance,NUFIP2; concentration: 10mM,1.37 ± 0.12
same,NP40-soluble protein abundance,PINX1; concentration: 1mM,1.15 ± 0.053
same,NP40-soluble protein abundance,PINX1; concentration: 2mM,1.27 ± 0.034
same,NP40-soluble protein abundance,PINX1; concentration: 4mM,1.36 ± 0.09
same,NP40-soluble protein abundance,PINX1; concentration: 6mM,1.51 ± 0.057
same,NP40-soluble protein abundance,PINX1; concentration: 8mM,1.59 ± 0.083
same,NP40-soluble protein abundance,PINX1; concentration: 10mM,1.8 ± 0.079
same,NP40-soluble protein abundance,TTF1; concentration: 1mM,0.967 ± 0.024
same,NP40-soluble protein abundance,TTF1; concentration: 2mM,0.963 ± 0.024
same,NP40-soluble protein abundance,TTF1; concentration: 4mM,0.957 ± 0.025
same,NP40-soluble protein abundance,TTF1; concentration: 6mM,0.96 ± 0.046
same,NP40-soluble protein abundance,TTF1; concentration: 8mM,0.912 ± 0.02
same,NP40-soluble protein abundance,TTF1; concentration: 10mM,0.949 ± 0.045
same,NP40-soluble protein abundance,UniProt Q147X3|Q147X3-2; concentration: 1mM,0.992 ± 0.016
same,NP40-soluble protein abundance,UniProt Q147X3|Q147X3-2; concentration: 2mM,0.971 ± 0.025
same,NP40-soluble protein abundance,UniProt Q147X3|Q147X3-2; concentration: 4mM,1.01 ± 0.059
same,NP40-soluble protein abundance,UniProt Q147X3|Q147X3-2; concentration: 6mM,1.03 ± 0.046
same,NP40-soluble protein abundance,UniProt Q147X3|Q147X3-2; concentration: 8mM,0.99 ± 0.023
same,NP40-soluble protein abundance,UniProt Q147X3|Q147X3-2; concentration: 10mM,1 ± 0.025

# From the supplement of paper PMC6411743
